In PubChem BioAssay one finds inhibition data, which are given here for 26 compounds.

Structures are written as SMILES. Unmarked numbers belong to inactive results. Active and inactive are the calls of the source. Unless noted, no stated cut-off is given here; in the data, active means inhibition above about 42%; inactive means the rest.

One may read the inhibition as the relative decrease from the control value, in per cent.

Test [1] can be described thus: StAR promoter reporter inhibitors, counter-screen for LRH-1 inverse agonist project, cell-based, luminescence, high throughput (AID 651611; in the data active means inhibition above about 28%). Conditions: StAR promoter luciferase reporter counterscreen, at 3.6 µM, hits give high values.
The target in test [2] is Nuclear receptor subfamily 5 group A member 2 (Homo sapiens) (UniProt O00482). As to the kind of experiment: LRH-1 (NR5A2) inverse agonists, retest, confirmation, cell-based, luminescence (AID 651613).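 Further: HEK293T cells co-transfected with LRH-1 and StAR promoter luciferase reporter; 0% = vehicle wells and 100% = parental cells lacking receptor.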 Conditions: cell-based LRH-1 luciferase reporter, inverse agonism; at 3.6 µM; hits give high values. For orientation: A reporter such as luciferase makes a cellular process visible.

The target in test [3] is Steroidogenic factor 1 (Homo sapiens) (UniProt Q13285). As to the kind of experiment: SF1 (NR5A1) inverse agonists, counter-screen for LRH-1 inverse agonist project, cell-based, luminescence, high throughput (AID 651614; in the data active means inhibition above about 44%;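 further: cells cotransfected with StAR promoter reporter and SF1 expression vector; 0% = vehicle on cells with receptor and 100% = vehicle on cells lacking receptor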). The following applies: cell-based SF1 luciferase reporter, at 3.6 µM, hits give high values. For orientation: A counterscreen serves to expose hits that act by an unwanted route or on another target.

A short description of test [4]: VP16 transactivation reporter inhibitors, counter-screen for LRH-1 inverse agonist project, cell-based, luminescence, high throughput (AID 651615; in the data active means inhibition above about 33%). The following applies: Gal4-VP16 luciferase reporter cells, at 3.6 µM, hits give high values.

Sequence of Nuclear receptor subfamily 5 group A member 2 (Homo sapiens) (O00482 whole entry, looked up): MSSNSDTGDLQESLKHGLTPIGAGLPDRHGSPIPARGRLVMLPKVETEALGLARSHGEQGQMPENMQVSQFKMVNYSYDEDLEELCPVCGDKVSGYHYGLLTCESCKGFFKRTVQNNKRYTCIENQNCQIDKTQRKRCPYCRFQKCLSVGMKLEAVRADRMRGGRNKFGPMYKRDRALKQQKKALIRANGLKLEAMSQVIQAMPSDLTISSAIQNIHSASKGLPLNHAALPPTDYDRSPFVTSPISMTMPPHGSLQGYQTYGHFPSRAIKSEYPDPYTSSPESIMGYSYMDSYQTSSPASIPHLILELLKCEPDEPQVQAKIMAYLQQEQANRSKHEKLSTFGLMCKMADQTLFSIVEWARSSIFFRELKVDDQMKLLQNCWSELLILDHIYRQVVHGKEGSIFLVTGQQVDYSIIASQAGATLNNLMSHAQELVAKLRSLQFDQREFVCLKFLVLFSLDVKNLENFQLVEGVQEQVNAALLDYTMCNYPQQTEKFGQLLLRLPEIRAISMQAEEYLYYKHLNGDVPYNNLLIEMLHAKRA
Sequence of Steroidogenic factor 1 (Homo sapiens) (Q13285 whole entry, looked up): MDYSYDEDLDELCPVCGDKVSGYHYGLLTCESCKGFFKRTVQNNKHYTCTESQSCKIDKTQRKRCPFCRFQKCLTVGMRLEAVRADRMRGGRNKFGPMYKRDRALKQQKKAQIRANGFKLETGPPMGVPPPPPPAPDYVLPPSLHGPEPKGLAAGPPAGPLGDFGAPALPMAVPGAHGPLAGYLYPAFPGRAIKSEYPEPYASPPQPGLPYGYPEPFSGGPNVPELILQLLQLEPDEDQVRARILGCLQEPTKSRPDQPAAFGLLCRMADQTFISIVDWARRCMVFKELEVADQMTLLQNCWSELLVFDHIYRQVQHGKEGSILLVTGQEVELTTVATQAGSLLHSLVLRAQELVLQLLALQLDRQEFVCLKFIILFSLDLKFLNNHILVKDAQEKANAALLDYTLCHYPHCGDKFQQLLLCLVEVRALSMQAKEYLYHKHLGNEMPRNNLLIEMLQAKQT

For `CC1CCCC(C)N1C(=O)COC(=O)CCC1CCCC1` (centres undefined), the inhibition in test [1] is 3.25%; in test [2] it was 51.2% (active); in test [3], 52.9% (active); in test [4], 2.94%.

Turning to `O=C(CSc1ncccc1-c1nc2ccccc2[nH]1)Nc1ccc2c(c1)OCCO2`, the inhibition is -8.79% in test [1], -2.1% in test [2], 5.63% in test [3] and -15.5% in test [4].

On to `O=C(CN1C(=O)NC2(CCOc3ccccc32)C1=O)Nc1cccc([N+](=O)[O-])c1` (centres undefined), for which the inhibition in test [1] is 13.7%; in test [2], 58.6% (active); in test [3], 53.6% (active); in test [4] it was -15.2%.

For `CCCc1nnc(SCC(=O)Nc2ccc(OC)cc2)o1`, the inhibition in test [1] is 5.23%; in test [2] it was 42.6% (active); in test [3], 45% (active); in test [4], -8.5%.

Take `CCOc1ccc(NC(=O)CSc2nc3ccccc3c(=O)n2CCCC(=O)NCC2CCCO2)cc1` (centres undefined): the inhibition in test [1] is 1.46%; in test [2], 41.9% (active); in test [3], 40.1%; in test [4], -6.22%.

In the case of `CCCCCCCCN1C(=O)[C@H](CC(=O)NCC23CC4CC(CC(C4)C2)C3)C[C@@]2(C(=O)OCC)CCCC=C12`, the inhibition in test [1] is 22.3%; in test [2], 24.8%; in test [3], 17.4%; in test [4] it was 14.6%.

On to `CC(=O)COc1ccc2c(-c3cccc([N+](=O)[O-])c3)cc(=O)oc2c1`, for which the inhibition in test [1] is 7.05%; in test [2], 67.2% (active); in test [3] it was 51.8% (active); in test [4], 0.45%.

Turning to `COc1ccc2c(c1)CCN(C(=O)CCl)C2C1C(=O)CCCC1=O` (centres undefined), the inhibition in test [1] was 10.2%; in test [2], 59% (active); in test [3], 54.4% (active); in test [4], -6.95%.

With `O=C(c1ccc([N+](=O)[O-])s1)N1CCN(c2ncccn2)CC1`, the inhibition in test [1] is 1.48%; in test [2] it was 30.8%; in test [3], 41.5%; in test [4], 4.85%.

For the compound `Oc1cccc(Nc2nc(-c3ccccc3Cl)nc3ccccc23)c1`, the inhibition is 9.52% in test [1], 54.2% (active) in test [2], 48.3% (active) in test [3] and -9.51% in test [4].

`COc1cc(/C=N/n2nnnc2N)ccc1OCc1c(C)no[n+]1[O-]`: the inhibition in test [1] was 9.05%; in test [2], 54.4% (active); in test [3] it was 42.6%; in test [4] it was 10.5%.

On to `NNC(=O)C(Cc1ccc(O)cc1)N1Cc2ccccc2C1=O` (centres undefined), for which the inhibition in test [1] was -1.94%; in test [2], 20.6%; in test [3] it was 29.4%; in test [4], 1.55%.

Take `CC1CC(C)CN(c2cc(N(C)CCO)c([N+](=O)[O-])c3nonc23)C1` (centres undefined): the inhibition in test [1] is 13.7%; in test [2], 64.2% (active); in test [3] it was 63.6% (active); in test [4], -3.82%.

Take `CCOc1cc(/C=C2/C(=N)N3OC(C)=CC3=NC2=O)ccc1OCCOc1ccccc1`: the inhibition in test [1] is 5.5%; in test [2], 46% (active); in test [3], 32.2%; in test [4] it was -12.2%.

As to `CC(C)NC(=O)N1Cc2cc(C(=O)NC3CCCC3)nc(-c3cccc(-c4cccnc4)c3)c2[C@@H]1CCO`, the inhibition in test [1] is 24.3%; in test [2], 45.1% (active); in test [3] it was 42.1%; in test [4] it was 5.54%.

Turning to `Cn1nnnc1Sc1ncnc2scc(-c3ccc(-c4ccccc4)cc3)c12`, the inhibition in test [1] is 19.4%; in test [2] it was 33.6%; in test [3], 39.4%; in test [4] it was -20.2%.

As for `C[C@H](CO)N1C[C@H](C)[C@H](CN(C)Cc2ccncc2)Oc2cc(-c3ccccc3F)ccc2S1(=O)=O`, the inhibition is 12.8% in test [1], 64.6% (active) in test [2], 64.6% (active) in test [3] and 11.1% in test [4].

For the compound `CC(=O)c1ccc(NC(=O)CSc2nc3[nH]ncc3c(=O)[nH]2)cc1`, the inhibition was -0.97% in test [1], 61.5% (active) in test [2], 50.8% (active) in test [3] and -6.29% in test [4].

For `C#CCN(C[C@@H]1[C@@H](OC(=O)NCc2ccc(OC)c(OC)c2)[C@@H](OC(=O)NCc2ccc(OC)c(OC)c2)Cn2c(=O)ccc(=O)n21)S(=O)(=O)c1ccc(C)cc1`, the inhibition in test [1] is 16.6%; in test [2] it was 40%; in test [3], 35.7%; in test [4] it was 10.2%.

On to `Nc1c2ccccc2nc2ccccc12`, for which the inhibition in test [1] was 14.7%; in test [2], 106% (active); in test [3] it was 52.1% (active); in test [4] it was 90.4% (active).

For `Clc1ccc(Cn2ncc3c(NCc4ccccc4)ncnc32)cc1`, the inhibition is 43.3% (active) in test [1], 59.4% (active) in test [2], 51.4% (active) in test [3] and 14.4% in test [4].

For `O=C(Nc1ccc(S(=O)(=O)N2CCOCC2)cc1)c1ccc([N+](=O)[O-])o1`, the inhibition in test [1] is 17.6%; in test [2] it was 57.5% (active); in test [3], 65.2% (active); in test [4], -5.86%.

Take `COc1ccc(N2CCN(C(=O)C3CCC(Cn4c(=S)[nH]c5ccccc5c4=O)CC3)CC2)cc1` (centres undefined): the inhibition in test [1] was 9.08%; in test [2], 36.1%; in test [3] it was 39.2%; in test [4], 26.8%.

`c1ccc(-c2nc(NCC3CCCO3)c3oc4ccccc4c3n2)cc1` (centres undefined): the inhibition is -0.47% in test [1], 38.2% in test [2], 39.8% in test [3] and -17.1% in test [4].

Turning to `CCOC(=O)c1ccc(NC(=O)CSc2nnc(COc3ccccc3OC)n2C)cc1`, the inhibition in test [1] was -2.53%; in test [2] it was 40.4%; in test [3] it was 35.7%; in test [4] it was -6.59%.

For the compound `O=C(OCC(=O)N1CCN(C(=O)COC(=O)c2ccc(O)cc2O)CC1)c1ccc(O)cc1O`, the inhibition was 14.4% in test [1], 61% (active) in test [2], 61.2% (active) in test [3] and 3.8% in test [4].
